# Compounds with a hit are over-represented: about 2.2% of the library has one in this group of screens.
# NLRP3 yeast inh: NALP3 inhibition in yeast; 330,000 tested, 0.39% active; inhibition, % at 10 µM; AID 2825; Yeast reconstituted NLRP3/ASC/caspase-1, beta-gal luminescence, 24 h;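 active means inhibition of 50% or more; inactive means inhibition below 50%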;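 further: plate controls were induced DMSO wells for no effect and uninduced yeast grown without galactose for full effect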
# NALP1 yeast inh: blocks the NALP1 inflammasome reconstituted in yeast; S. cerevisiae NALP1/ASC/caspase-1 growth, X-gal OD620, 72 h; inhibition, % at 10 µM; 280,000 tested, 0.61% active; AID 2071; in the data active means inhibition mostly above about 24%, no sharp cut-off; inactive means mostly below about 32%
# ZTA DNA inh: blocks Epstein-Barr virus ZTA, an EBNA-1 counter-screen | P03206 | ZTA-DNA binding, fluorescence polarization | inhibition, % at 11 µM | 320,000 tested, 0.15% active | AID 2234; in the data active means inhibition above about 33%
# Target sequence (P03206 whole entry, looked up): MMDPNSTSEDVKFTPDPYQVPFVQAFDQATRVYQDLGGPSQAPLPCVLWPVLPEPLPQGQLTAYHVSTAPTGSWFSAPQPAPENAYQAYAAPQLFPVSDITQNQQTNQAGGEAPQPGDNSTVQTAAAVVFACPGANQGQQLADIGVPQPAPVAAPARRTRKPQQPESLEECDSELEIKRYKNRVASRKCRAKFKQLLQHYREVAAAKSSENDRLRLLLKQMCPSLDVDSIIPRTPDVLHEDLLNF
# PolyA inhibitor: yeast polyadenylation inhibition | activity score, % at 12 µM | AID 1875 | S. cerevisiae SKY197-pL101 polyadenylation reporter, beta-gal luminescence; efflux-impaired pdr1/pdr3 knockout yeast; score 100 = 6 SD above DMSO | 300,000 tested, 0.02% active;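 active means lowest replicate activity score at least 50, where 100 means six control SD above control mean; inconclusive means lowest score under 50 but half or more replicates reach 50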;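 further: yeast exposed to compound for 9 h at 30 °C; higher score means more reporter readthrough which indicates perturbed polyadenylation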
# EBNA-1 inh: blocks EBNA-1 binding to DNA. EBNA-1 DNA binding, fluorescence polarization. inhibition, % at 14.8 µM. AID 1950. 300,000 tested, 0.34% active; in the data active means inhibition above about 28%
# dFosB act-1: enhances mouse delta FosB homodimer DNA binding | 340,000 tested, 0.99% active | activation, % at 25 µM | P13346 | purified delta FosB, TAMRA-CDK5 oligo fluorescence polarization; percent of positive-control signal above neutral wells;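 active means mean activation above about 17%, with every replicate also reaching it, limit read from the data, passing the limit was not always enough; inconclusive means only one of the two conditions met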
# Target sequence (P13346 whole entry, looked up): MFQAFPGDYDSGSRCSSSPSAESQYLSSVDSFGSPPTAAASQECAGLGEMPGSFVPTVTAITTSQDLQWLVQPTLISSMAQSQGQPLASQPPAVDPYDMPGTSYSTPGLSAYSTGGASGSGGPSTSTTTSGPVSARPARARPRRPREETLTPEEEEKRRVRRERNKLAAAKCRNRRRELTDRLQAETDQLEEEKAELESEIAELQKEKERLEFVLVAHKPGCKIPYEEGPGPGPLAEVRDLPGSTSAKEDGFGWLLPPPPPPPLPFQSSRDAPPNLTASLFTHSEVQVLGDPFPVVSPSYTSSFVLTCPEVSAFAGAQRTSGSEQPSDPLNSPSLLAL
# dFosB act-2: enhances mouse delta FosB homodimer binding to DNA; shares compounds with dFosB act-1; purified delta FosB, TAMRA-CDK5 oligo fluorescence polarization; normalised: neutral wells 0, positive control 100; activation, % at 24.9 µM; 2,400 tested, under 10 active;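 active means highest replicate activation at or above 34% and every replicate reaching that threshold; inconclusive means meets only one of the two criteria; inactive means meets neither criterion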;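 further: higher polarization means more probe DNA bound by delta FosB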
# Starred values were filed as active, the others as inactive; ? = inconclusive; nt = no result shown.
SMILES,NLRP3 yeast inh,NALP1 yeast inh,ZTA DNA inh,PolyA inhibitor,EBNA-1 inh,dFosB act-1,dFosB act-2
Cc1oc(-c2ccccc2F)nc1CS(=O)CC(=O)NC1CCCC1 (configuration not stated),7,23,-9,-10,-6,0,nt
Cc1ccc(OCc2nnc(SCC(=O)Nc3sc(C)c(C)c3C#N)n2C)cc1,12,-2,10,11,19,26*,0
COc1ccc(CCNC(=O)C(=O)NCc2ccc(Cl)cc2)cc1OC,9,2,-2,26,-2,43*,-5
N/C(=N\N=C/c1ccc(Br)cc1)N/N=C\c1ccc(Br)cc1,27,3,24,-5,-5,1,nt
COC(=O)C(Cc1ccccc1)NCC(=O)Nc1cccc(Cl)c1C (configuration not stated),17,0,-6,-17,6,-1,nt
Cc1cc(C)n(CC(=O)NNC(=O)CCCOc2ccc(Cl)c(C)c2)n1,8,10,-6,0,3,21*,-2
c1ccc(Cn2c(NCc3ccco3)nc3ccccc32)cc1,-3,34,4,9,6,-9,nt
Cn1c(-c2ccccc2)cc2ccccc21,11,11,9,-13,13,1,nt
CC(NC(=O)CCc1nc2cc(S(=O)(=O)N3CCOCC3)ccc2n1C)c1ccc(S(N)(=O)=O)cc1 (configuration not stated),3,17,-1,1,9,-9,nt
COc1ccc(Nc2nc(NCCO)nc(N3CCCC3)n2)cc1,20,nt,5,8,9,0,nt
O=C(NCC(=O)N1CCN(S(=O)(=O)c2ccccc2)CC1)c1ccc(Br)o1,9,nt,-16,-21,3,0,nt
CCOC(=O)[C@H]1[C@H]2COc3cc(OC)ccc3[C@@H]2N2C(=O)c3cc(OC)c(OC)cc3NC(=O)[C@@]12C,4,nt,0,nt,-15,-10,nt
COC(=O)c1ccc(C(=O)Nc2ccc3nc(-c4cccnc4)[nH]c3c2)cc1,-12,33,-25,26,-1,47*,-1
O=C(Nc1cccc(C(=O)N2CCCC2)c1)C1CCCCC1,nt,nt,nt,nt,nt,-2,nt
CCC(=O)Nc1cccc(NC(=O)c2ccc3c(c2)OCO3)c1,9,27,-7,15,1,28*,1
O=C(c1cccc(S(=O)(=O)N2CCOCC2)c1)N1CCCC(C(F)(F)F)C1 (configuration not stated),16,nt,13,-2,7,-3,nt
Cc1cccc(C)c1NC(=O)CSc1nc(C2CC2)nc2ccccc12,2,21,13,-5,-9,20*,5
CN(C)CCN(C(=O)CN1C(=O)c2ccccc2C1=O)c1nc2cc3c(cc2s1)OCO3,-3,19,-16,2,4,38*,4
C/C(=N\NC(=O)CSc1nc2ccccc2o1)c1cccc(O)c1,1,nt,14,-4,6,25*,4
Cc1cc2cc(C)c3nnc(SCC(=O)Nc4ccc(S(=O)(=O)N5CCCCC5)cc4)n3c2cc1C,-1,12,19,1,5,22*,2
COc1ccc2sc(/C=C/c3ccccc3O)[n+](C)c2c1,nt,-6,nt,nt,nt,65*,8
CCCCn1c(N)c(N(CC(C)C)C(=O)C2CCN(S(=O)(=O)c3ccc(C)cc3C)CC2)c(=O)[nH]c1=O,21,nt,7,10,-13,-10,nt
CCN(C(=O)CSc1ccc2ccccc2n1)C1CCCCC1,24,nt,nt,nt,nt,-8,nt
Nc1cc2c3c(cccc3c1)C(=O)N(CCN1CCCC1)C2=O,nt,27,-1,-7,-14,57*,-2
COC(=O)Cn1c(=NC(=O)c2sc3ccccc3c2Cl)sc2cc(S(N)(=O)=O)ccc21,13,24,19,-4,2,-2,nt
SMILES,NLRP3 yeast inh,NALP1 yeast inh,ZTA DNA inh,PolyA inhibitor,EBNA-1 inh,dFosB act-1,dFosB act-2
COc1cc(NS(=O)(=O)c2cc(C(=O)NCCc3ccccn3)ccc2OC)cc(OC)c1,9,nt,nt,nt,nt,2,nt
C(=N\Nc1nc(Nc2ccccc2)nc(Nc2ccccc2)n1)/c1cccnc1,11,5,-8,-2,-5,65*,0
Cc1ccc(CCNC(=O)C2CCN(S(=O)(=O)c3cccc4nsnc34)CC2)cc1,9,-82,-1,-4,0,33*,2
O/N=C\c1ccc2noc(-c3ccc(Cl)cc3)c2c1,17,1,1,4,-12,3,nt
CCCCn1c(N)c(N(CC(C)C)C(=O)C2CCN(S(=O)(=O)c3ccccc3)CC2)c(=O)[nH]c1=O,12,nt,-6,5,1,55*,4
COc1ccc(CNC(=O)Cn2c(=O)n(CCC(=O)N3CCCCC3)c(=O)c3sccc32)cc1,9,10,-1,7,2,2,nt
CC1CCN(S(=O)(=O)c2ccc(NC(=O)Cn3nnc(-c4ccccc4F)n3)cc2)CC1,12,1,-9,-12,12,78*,4
COc1ccccc1NC(=O)c1cccc(S(=O)(=O)N2CCOCC2)c1,0,28,11,1,3,-7,nt
Cc1c(C(=O)OC/C(O)=C(\C#N)c2nc3ccccc3[nH]2)oc2ccccc12,12,nt,-9,0,-1,45*,-9
CCC(=O)Nc1ccc(Cl)c(NC(=S)NC(=O)COc2ccccc2)c1,19,9,1,-22,11,35*,?
CC(=O)Nc1ccccc1C(=O)C(=O)Nc1ccc(C)c(C)c1,6,26,-4,-4,13,-2,nt
COc1cc2c3nnc(-c4ccc(F)cc4)c-3cn(Cc3ccc(F)cc3)c2cc1OC,10,35*,7,0,4,37*,-9
CC1=C(C(=O)Nc2ccccc2C(=O)NCCCOC(C)C)SCCO1,15,28,4,-4,-1,-4,nt
CN(C)CCCN(C(=O)c1ccc2c(c1)CCCC2)c1nc2cc3c(cc2s1)OCO3,44,-70,-5,-8,-2,26*,2
O=C1[C@H](Oc2ccccc2)[C@@H](c2ccccc2)N1c1ccncc1,nt,nt,nt,nt,nt,18*,2
C=CCOc1ccc(/C(O)=C2\C(=O)C(=O)N(CCOC)C2c2cccnc2)cc1 (configuration not stated),7,nt,-24,-1,11,-10,nt
CCN(CC)S(=O)(=O)c1ccc(-c2nnc(SCC(=O)Nc3ccc4c(c3)OCO4)o2)cc1,0,14,-14,-1,4,31*,-2
CCCCC(C(=O)NC1CCCC1)N(C(=O)c1snc(C(N)=O)c1N)c1ccc(OCC)cc1 (configuration not stated),1,17,4,8,-23,-9,nt
O=C(Nc1ccc2oc(-c3ccccc3)nc2c1)c1ccc2c(c1)OCCO2,23,-3,-8,14,7,42*,3

# From PubChem
